Test results published in PubChem BioAssay.
Some of the results follow. Values without a mark were called inactive. Calls of active or inactive are those of the source.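 How the source made its calls, unless noted: active means inhibition above the primary screen's cutoff, its mean inhibition plus 3 SD (cut at about 35% in these data); inactive means the rest.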

What was measured:
[1] = biological target: Glutathione S-transferase omega-1 (Homo sapiens) (UniProt P78417); assay: recombinant GSTO1 blockers, retest – biochemical, fluorescence polarization, triplicate, counter-screen for RBBP9 inhibitor project, confirmation (AID 2176); conditions: recombinant GSTO1, probe fluorescence polarization; at 5.96 µM; stronger effect = higher value;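 further: loss of polarization as inhibitors block binding of rhodamine sulfonate ester activity probe; 0% = GSTO1 with DMSO and 100% = wells lacking GSTO1 enzyme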
[2] = biological target: Serine protease HTRA1 (Homo sapiens) (UniProt Q92743); assay: confirming inhibition of human HTRA1 – biochemical, fluorescence polarization, confirmation (AID 540248;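 active means mean inhibition over three repeats above a set limit taken from the earlier primary screen, cut at about 37% in these data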;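 further: 0% = HTRA1 with DMSO and 100% = wells lacking HTRA1; inhibitors block probe binding so polarization drops and inhibition rises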); conditions: recombinant HTRA1, FP-rhodamine activity-based probe, at 5.96 µM, stronger effect = higher value
[3] = biological target: (Lyso)-N-acylphosphatidylethanolamine lipase (Mus musculus) (UniProt Q8VD66); assay: mouse ABHD4 hydrolase blockers, triplicate – biochemical, fluorescence polarization, confirmation (AID 720658;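 active means mean inhibition across replicates above the hit cutoff set in the primary screen, cut at about 30% in these data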;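 further: 0% = wild-type ABHD4 with DMSO and 100% = catalytically dead S159A mutant with DMSO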); conditions: purified mABHD4, FP-Rh probe fluorescence polarization; at 8.92 µM; stronger effect = higher value
[4] = biological target: Photoreceptor-specific nuclear receptor (Homo sapiens) (UniProt Q9Y5X4); assay: corepressor-releasing ligands of human NR2E3 – biochemical, TR-FRET, confirmation (AID 2379; in the data active means activation above about 20%); conditions: cell-free NR2E3 corepressor release, 5 h, at 3.98 µM, stronger effect = higher value
[5] = biological target: Peroxisome proliferator-activated receptor gamma (Homo sapiens) + Nuclear receptor corepressor 2 (Homo sapiens) (UniProt P37231+Q9Y618); assay: agonists of PPARg-NCOR2 corepressor interaction, counter-screen for NR2E3 agonist project, biochemical, TR-FRET (AID 504787; in the data active means inhibition above about 20%;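 further: 0% = DMSO vehicle and 100% = wells without protein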); conditions: TR-FRET PPARg-NCOR2 coregulator interaction, at 3.98 µM, stronger effect = higher value
[6] = biological target: Oxytocin receptor (Homo sapiens) (UniProt P30559); assay: oxytocin receptor activation, retest of hits – fluorescence, CHO-OTR cells, triplicate, confirmation (AID 434963;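 active means mean activation above about 20% derived from the earlier single-dose screen, limit read from the data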;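 further: peak over minimum fluorescence ratio per well during a 100 second FLIPR read; 0% = DMSO alone and 100% = oxytocin high control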); conditions: Fluo-8 calcium fluorescence, agonist, at 3 µM, stronger effect = higher value
[7] = biological target: Vasopressin V1a receptor (Homo sapiens) (UniProt P37288); assay: activators of vasopressin V1R in CHO cells – cell-based, triplicate, fluorescence, counter-screen for OXTR agonist project (AID 434991;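 active means mean activation over triplicate exceeds the hit threshold set in the earlier primary screen, cut at about 20% in these data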;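 further: peak over basal fluorescence ratio within a 100 second read; 0% = DMSO alone and 100% = 3 nM vasopressin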); conditions: Fluo-8 calcium fluorescence, at 3 µM, stronger effect = higher value
[8] = biological target: Lytic switch protein BZLF1 (Epstein-Barr virus (strain B95-8)) (UniProt P03206); assay: blockers of Zta-ZRE DNA complex – biochemical, fluorescence polarization, triplicate, confirmation (AID 2361;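 active means mean inhibition across triplicate runs above the hit threshold derived for the original primary screen, cut at about 33% in these data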;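 further: 0% = Zta with DMSO and 100% = wells lacking Zta protein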); conditions: Zta-ZRE DNA binding, at 11.1 µM, stronger effect = higher value
[9] = system: Epstein-Barr virus nuclear antigen 1 (EBNA-1), Human herpesvirus 4; assay: blockers of EBV EBNA-1 binding to DNA – biochemical, fluorescence polarization, counter-screen for ZTA inhibitor project (AID 2362; call rule not given here); conditions: EBNA-1 DNA binding, at 14.8 µM, stronger effect = higher value
[10] = VP16-driven transactivation reporter suppression – cell-based, luminescence, HEK293, counter-screen for COUP-TFII antagonist project (AID 687007; in the data active means inhibition above about 13%); conditions: HEK293 Gal4-VP16 luciferase reporter, at 8.5 µM, stronger effect = higher value
[11] = biological target: COUP transcription factor 2 (Homo sapiens) (UniProt P24468); assay: retest of COUP-TFII reporter suppressors – cell-based, luciferase reporter, HEK293, triplicate, confirmation (AID 687008;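 active means mean inhibition over three repeats above a set limit taken from the earlier primary screen, cut at about 38% in these data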;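 further: 100% = cells given the luciferase reporter alone without the COUP-TF2 vector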); conditions: HEK293 NGFI-A luciferase reporter, luminescence; at 8.5 µM; stronger effect = higher value
[12] = biological target: Galanin receptor type 2 (Homo sapiens) (UniProt O43603); assay: blockers of human galanin receptor 2 – cell-based, confirmation (AID 866; in the data active means inhibition above about 27%;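 further: cells stimulated with galanin at about its EC80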); conditions: GALR2-expressing cells, antagonist mode, at 4 µM, stronger effect = higher value
[13] = nonspecific BLA reporter inhibition – CHO NFAT-bla cells, FRET readout, counter-screen for GALR2 antagonist project, confirmation (AID 867;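 active means inhibition above the mean inhibition across tested compounds plus 3 SD, cut at about 27% in these data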;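 further: 0% = 500 nM thapsigargin stimulated wells and 100% = unstimulated BSA only wells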); conditions: beta-lactamase FRET, thapsigargin-stimulated, at 4.2 µM, stronger effect = higher value

Oxytocin receptor (Homo sapiens), sequence (P30559 whole entry, looked up): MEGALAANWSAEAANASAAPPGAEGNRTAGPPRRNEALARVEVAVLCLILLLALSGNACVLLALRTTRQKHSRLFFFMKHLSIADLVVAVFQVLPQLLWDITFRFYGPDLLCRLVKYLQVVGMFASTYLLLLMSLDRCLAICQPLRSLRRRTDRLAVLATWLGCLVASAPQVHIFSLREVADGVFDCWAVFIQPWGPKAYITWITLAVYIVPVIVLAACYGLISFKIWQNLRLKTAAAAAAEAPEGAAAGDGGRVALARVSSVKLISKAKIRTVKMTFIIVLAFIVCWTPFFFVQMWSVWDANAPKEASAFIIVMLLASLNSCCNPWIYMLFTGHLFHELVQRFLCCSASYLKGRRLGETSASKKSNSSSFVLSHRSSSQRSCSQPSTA
Vasopressin V1a receptor (Homo sapiens), sequence (P37288 whole entry, looked up): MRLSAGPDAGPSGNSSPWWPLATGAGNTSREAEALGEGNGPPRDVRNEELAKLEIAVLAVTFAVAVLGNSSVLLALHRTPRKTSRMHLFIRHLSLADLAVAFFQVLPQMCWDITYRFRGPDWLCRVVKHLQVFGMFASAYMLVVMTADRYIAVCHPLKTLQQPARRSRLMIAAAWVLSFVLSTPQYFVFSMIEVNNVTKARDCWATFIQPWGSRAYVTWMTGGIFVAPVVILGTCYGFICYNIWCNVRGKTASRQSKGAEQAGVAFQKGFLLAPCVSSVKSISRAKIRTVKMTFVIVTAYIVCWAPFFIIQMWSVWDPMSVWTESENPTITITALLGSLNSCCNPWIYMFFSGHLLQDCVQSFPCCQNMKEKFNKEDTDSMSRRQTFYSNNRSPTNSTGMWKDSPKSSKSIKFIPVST
Glutathione S-transferase omega-1 (Homo sapiens), sequence (P78417 whole entry, looked up): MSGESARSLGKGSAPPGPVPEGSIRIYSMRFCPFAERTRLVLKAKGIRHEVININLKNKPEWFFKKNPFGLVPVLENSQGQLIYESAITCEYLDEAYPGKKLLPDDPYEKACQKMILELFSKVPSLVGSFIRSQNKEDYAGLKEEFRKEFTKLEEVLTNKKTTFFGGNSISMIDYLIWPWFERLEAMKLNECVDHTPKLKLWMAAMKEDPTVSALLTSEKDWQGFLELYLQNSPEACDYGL
Lytic switch protein BZLF1 (Epstein-Barr virus (strain B95-8)), sequence (P03206 whole entry, looked up): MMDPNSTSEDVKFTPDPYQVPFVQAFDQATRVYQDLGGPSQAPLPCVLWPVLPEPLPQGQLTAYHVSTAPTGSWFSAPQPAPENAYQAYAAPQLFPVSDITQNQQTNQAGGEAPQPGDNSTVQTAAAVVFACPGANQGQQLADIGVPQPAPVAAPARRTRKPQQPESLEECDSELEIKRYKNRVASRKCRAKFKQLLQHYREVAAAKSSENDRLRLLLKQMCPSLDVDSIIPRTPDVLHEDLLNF
Peroxisome proliferator-activated receptor gamma (Homo sapiens) + Nuclear receptor corepressor 2 (Homo sapiens), sequence (P37231 whole entry, looked up): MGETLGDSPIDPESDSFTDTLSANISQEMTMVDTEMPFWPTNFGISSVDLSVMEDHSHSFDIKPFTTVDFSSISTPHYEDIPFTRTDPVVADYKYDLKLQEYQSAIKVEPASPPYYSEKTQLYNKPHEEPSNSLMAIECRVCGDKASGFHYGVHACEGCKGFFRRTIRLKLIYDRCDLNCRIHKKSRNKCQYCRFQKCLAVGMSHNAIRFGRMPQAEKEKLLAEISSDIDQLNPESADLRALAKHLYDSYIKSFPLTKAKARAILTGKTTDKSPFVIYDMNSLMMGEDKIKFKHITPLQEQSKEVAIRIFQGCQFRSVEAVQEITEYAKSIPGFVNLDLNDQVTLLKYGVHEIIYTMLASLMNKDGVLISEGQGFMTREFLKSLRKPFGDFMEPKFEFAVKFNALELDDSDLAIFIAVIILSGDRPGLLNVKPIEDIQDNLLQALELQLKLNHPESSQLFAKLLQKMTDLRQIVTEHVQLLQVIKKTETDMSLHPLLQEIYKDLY
Peroxisome proliferator-activated receptor gamma (Homo sapiens) + Nuclear receptor corepressor 2 (Homo sapiens), sequence (Q9Y618 whole entry, looked up): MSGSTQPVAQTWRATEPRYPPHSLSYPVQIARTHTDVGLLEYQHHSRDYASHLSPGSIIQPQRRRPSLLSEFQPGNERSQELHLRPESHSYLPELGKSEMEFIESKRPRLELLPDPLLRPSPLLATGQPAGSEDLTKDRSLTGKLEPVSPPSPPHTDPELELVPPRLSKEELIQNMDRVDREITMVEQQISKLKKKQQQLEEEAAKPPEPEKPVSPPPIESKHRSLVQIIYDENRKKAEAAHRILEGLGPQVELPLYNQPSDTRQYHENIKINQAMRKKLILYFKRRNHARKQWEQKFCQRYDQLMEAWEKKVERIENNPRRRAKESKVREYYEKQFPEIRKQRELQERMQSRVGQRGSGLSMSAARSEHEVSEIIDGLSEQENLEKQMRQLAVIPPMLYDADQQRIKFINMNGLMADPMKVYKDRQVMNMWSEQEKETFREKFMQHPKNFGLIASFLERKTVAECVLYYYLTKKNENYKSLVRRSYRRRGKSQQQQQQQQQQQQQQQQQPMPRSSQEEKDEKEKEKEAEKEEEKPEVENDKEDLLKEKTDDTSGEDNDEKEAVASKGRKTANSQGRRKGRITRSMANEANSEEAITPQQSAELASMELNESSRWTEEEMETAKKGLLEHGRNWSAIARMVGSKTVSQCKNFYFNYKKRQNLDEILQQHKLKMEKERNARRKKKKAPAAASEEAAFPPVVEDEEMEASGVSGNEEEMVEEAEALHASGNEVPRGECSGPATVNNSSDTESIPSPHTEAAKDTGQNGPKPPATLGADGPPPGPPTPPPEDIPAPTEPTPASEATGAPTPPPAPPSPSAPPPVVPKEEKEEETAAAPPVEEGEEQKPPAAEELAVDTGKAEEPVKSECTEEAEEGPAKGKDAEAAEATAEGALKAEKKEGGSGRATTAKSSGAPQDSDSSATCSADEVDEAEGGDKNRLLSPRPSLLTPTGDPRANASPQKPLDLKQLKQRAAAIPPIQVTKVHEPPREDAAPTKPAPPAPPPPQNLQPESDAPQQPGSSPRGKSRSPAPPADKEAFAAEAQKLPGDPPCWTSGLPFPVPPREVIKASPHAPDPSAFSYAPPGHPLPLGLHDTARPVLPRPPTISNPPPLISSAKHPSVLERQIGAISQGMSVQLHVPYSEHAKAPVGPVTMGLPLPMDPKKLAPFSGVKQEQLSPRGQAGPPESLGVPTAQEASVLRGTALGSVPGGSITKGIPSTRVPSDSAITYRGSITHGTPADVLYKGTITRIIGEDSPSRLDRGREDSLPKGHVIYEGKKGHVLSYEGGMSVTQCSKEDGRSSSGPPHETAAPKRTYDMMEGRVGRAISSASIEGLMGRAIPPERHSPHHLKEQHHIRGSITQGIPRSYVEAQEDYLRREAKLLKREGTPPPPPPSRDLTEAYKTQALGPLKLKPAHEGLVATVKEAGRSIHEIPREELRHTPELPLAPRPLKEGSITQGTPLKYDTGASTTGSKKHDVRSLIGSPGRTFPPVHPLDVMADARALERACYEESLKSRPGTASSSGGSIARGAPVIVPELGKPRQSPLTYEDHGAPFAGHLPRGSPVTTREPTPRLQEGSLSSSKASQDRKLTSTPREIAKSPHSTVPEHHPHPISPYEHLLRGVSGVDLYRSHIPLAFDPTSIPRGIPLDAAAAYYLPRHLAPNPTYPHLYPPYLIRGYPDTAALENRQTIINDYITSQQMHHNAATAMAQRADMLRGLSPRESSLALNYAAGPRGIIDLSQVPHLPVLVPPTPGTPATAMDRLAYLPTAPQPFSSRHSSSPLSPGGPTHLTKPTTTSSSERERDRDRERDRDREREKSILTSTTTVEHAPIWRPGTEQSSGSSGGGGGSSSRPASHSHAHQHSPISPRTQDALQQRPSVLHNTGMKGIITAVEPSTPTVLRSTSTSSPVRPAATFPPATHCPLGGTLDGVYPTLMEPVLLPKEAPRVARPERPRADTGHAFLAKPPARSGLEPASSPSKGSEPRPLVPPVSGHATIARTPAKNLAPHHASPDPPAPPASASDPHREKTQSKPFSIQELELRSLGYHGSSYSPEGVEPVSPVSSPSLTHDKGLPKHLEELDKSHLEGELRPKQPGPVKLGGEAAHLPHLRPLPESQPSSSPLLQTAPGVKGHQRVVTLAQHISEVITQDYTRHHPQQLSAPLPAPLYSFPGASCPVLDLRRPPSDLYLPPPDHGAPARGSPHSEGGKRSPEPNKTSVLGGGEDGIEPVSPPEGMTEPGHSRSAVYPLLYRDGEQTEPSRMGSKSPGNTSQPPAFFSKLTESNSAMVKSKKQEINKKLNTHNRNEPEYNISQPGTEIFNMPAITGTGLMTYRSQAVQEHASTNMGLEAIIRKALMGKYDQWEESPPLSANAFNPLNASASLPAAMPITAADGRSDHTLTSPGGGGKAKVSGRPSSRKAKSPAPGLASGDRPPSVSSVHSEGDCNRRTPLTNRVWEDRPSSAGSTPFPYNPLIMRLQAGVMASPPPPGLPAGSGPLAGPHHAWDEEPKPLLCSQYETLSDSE
(Lyso)-N-acylphosphatidylethanolamine lipase (Mus musculus), sequence (Q8VD66 whole entry, looked up): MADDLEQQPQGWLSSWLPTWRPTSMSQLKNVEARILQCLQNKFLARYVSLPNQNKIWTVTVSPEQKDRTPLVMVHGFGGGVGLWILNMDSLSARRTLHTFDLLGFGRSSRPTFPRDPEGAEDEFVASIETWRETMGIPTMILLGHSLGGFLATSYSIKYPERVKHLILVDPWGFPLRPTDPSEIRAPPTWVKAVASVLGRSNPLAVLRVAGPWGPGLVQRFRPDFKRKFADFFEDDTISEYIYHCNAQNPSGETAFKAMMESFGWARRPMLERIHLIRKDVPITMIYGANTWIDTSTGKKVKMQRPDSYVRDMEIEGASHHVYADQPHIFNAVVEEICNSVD
Galanin receptor type 2 (Homo sapiens), sequence (O43603 whole entry, looked up): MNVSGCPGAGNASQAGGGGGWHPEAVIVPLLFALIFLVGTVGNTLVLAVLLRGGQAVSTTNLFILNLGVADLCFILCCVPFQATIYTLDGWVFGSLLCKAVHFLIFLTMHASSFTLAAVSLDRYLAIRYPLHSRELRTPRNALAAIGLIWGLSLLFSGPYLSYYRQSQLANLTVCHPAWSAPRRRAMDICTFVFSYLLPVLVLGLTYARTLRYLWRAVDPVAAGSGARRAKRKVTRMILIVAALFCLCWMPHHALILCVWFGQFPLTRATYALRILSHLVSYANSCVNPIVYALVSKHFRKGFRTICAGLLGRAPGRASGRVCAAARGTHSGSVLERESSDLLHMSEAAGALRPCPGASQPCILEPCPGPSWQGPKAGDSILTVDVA

Cc1ccc(SCC2=NNC(=O)C2)cc1
inhibition [1]: 11.5%

CCC1(CC)Cc2ccccc2-c2nc(CCl)[nH]c(=O)c21
inhibition [1]: 94% (active)

Cc1cccc(N2CCN(c3ccc(NC(=O)/C=C\C(=O)O)cc3)CC2)c1
inhibition [1]: 7.27% | inhibition [2]: 6.16% | inhibition [3]: 0.64%

Cn1c(SCC(=O)N/N=C/c2ccc(O)c(O)c2)nc2ccccc21
inhibition [1]: 3.76% | inhibition [2]: 72.4% (active) | inhibition [3]: 14.6%

O=C(CCl)NNc1cccc(Cl)n1
inhibition [1]: 50% (active)

C=CCOc1cccc(C2C(C(=O)c3ccc(C)o3)=C(O)C(=O)N2CCCn2ccnc2)c1 (configuration not stated)
activation (reported as inhibition) [4]: 9.01% | inhibition [5]: 7.51%

COc1cc(C(CCN2CCN(c3ccccc3)CC2)c2c(OC)cc(OC)c3ccc(=O)oc23)cc(OC)c1OC (configuration not stated)
activation [6]: -0.33% | activation [7]: 0.28%

CCN1CCN(CCNC(=O)c2ccc(/C=C3/Sc4ccccc4N(Cc4cccc(C)c4)C3=O)cc2)CC1
inhibition [8]: 49.5% (active) | inhibition [9]: 1.16%

CCOC(=O)C1=C(c2ccc(OC)cc2)C(=O)c2ccccc2C1=O
inhibition [1]: 8.3% | inhibition [10]: 80.8% (active) | inhibition [11]: 93.5% (active)

COc1ccc(N2CCN(C(=O)CN3C(=O)COc4ccccc43)CC2)cc1
inhibition [8]: -8.37% | inhibition [9]: -9.94%

CCCc1ccc(OCC(=O)NNC(=S)NC(=O)c2ccco2)cc1
activation [6]: 13.2% | activation [7]: 20.2%

CC1=C/C(=N\OS(=O)(=O)c2ccccc2)C=CC1=O
inhibition [12]: 90% (active) | inhibition [13]: 83.7% (active) | inhibition [1]: 7.61%

CCOC(=O)c1ccc(NC(=S)N2CCN(c3ccccn3)CC2)cc1
activation (reported as inhibition) [4]: -3.59% | inhibition [5]: -8.54%

CCCCCCCCCCOC(=O)Cn1c(COc2cccc(OC)c2)[n+](C)c2ccccc21
activation [6]: 12% | activation [7]: 14.7%

COc1cccc(CNCCc2c[nH]c3ccccc23)c1OCc1ccccc1F
activation [6]: 14.2% | activation [7]: 12.1%

c1ccc(C2CNCc3c2ccc2ccccc32)cc1 (configuration not stated)
activation [6]: 15.8% | activation [7]: 6.47%

COc1ccc(NS(=O)(=O)c2ccc(NC(=S)NC(=O)CC(C)C)cc2)cc1
activation [6]: 12.6% | activation [7]: 12.8%

Cn1cnc2c1c(=O)n(Cc1ccccc1C#N)c(=O)n2C
inhibition [8]: -1.92% | inhibition [9]: -2.72%
